What all share (conditions): concentration: 1 μM, replicates: in singlicate; n = 1
The subject of test [1] is T1, FAK.
T1 construct: gene PTK2

Test [2] relates to FER.
Test [3] concerns FES.
For test [4], the system named is FGFR1.
Test [5] relates to FGFR2.
The test system of test [6] is FGFR3.
In test [7] the test system is FGFR4.
Test [8] concerns FGR.
Test [9] deals with FLT1.
Test [10] has as its system FLT3-autoinhibited.
Test [11] concerns FLT3.
Test [12] concerns FLT4.
The test system of test [13] is FRK.
The subject of test [14] is FYN.
Test [15] relates to GAK.
The subject of test [16] is T2, GCN2(Kin.Dom.2,S808G).
T2 construct: gene EIF2AK4

The test system of test [17] is GRK1.
The test system of test [18] is T3, GRK2.
T3 construct: gene ADRBK1

Test [19] has as its system T4, GRK3.
T4 construct: gene ADRBK2

For test [20], the system named is GRK4.
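Further: KINOMEscan kinase panel screen.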

With `Cc1cccc(-c2nc(Nc3cccc(C(N)=O)c3)c3ccccc3n2)n1` [GW876019], the “%Inh” value in test [1] worked out at 0%; in [2], 0%; in test [3], 25%; in [4], 0%; in [5], 17%; in test [6], 1%. Besides, the “%Inh” value in test [7] was 0%; in [8], 58%; in test [9] it was 42%; in test [10] it was 0%; in [11], 0%; in test [12], 10%. Moreover, the “%Inh” value is recorded as 16% in test [13]; 0% in test [14]; 0% in [15]; 0% in [16]; 14% in test [17]; 0% in test [18]. The “%Inh” value in [19] and in [20] was 0% each time.

As for `COc1cc2ncnc(Nc3ccc4nc(-c5ccccc5)[nH]c4c3)c2cc1OC.Cl` [GW282450], the “%Inh” value in test [1] came out at 0%; in test [2], 42%; in [3] it was 6%; in test [4], 10%; in test [5] it was 0%; in test [6] it was 0%. For the same compound, the “%Inh” value in [7] amounted to 14%; in test [8] it was 14%; in test [9] it was 38%; in test [10], 0%; in [11] it was 0%; in test [12], 0%. In addition, the “%Inh” value stood at 0% in test [13]; 34% in [14]; 68% in [15]; 0% in test [16]; 0% in [17]; 0% in [18]. Further, the “%Inh” value in test [19] is given as 14%; in test [20], 11%.

Take `Nc1nc(-c2nccs2)c(-c2ccnc3ccccc23)s1` [GW693542]: the “%Inh” value in test [1] is reported as 0%; in test [2], 15%; in test [3], 0%; in [4] it was 8%; in test [5] it was 0%; in test [6], 0%. For the same compound, the “%Inh” value in test [7] stood at 8%; in test [8] it was 9%; in test [9], 24%; in test [10], 0%; in [11], 2%; in [12] it was 0%. In addition, the “%Inh” value in test [13] is on record as 0%; in [14], 17%; in [15] it was 45%; in [16], 17%; in test [17], 0%; in test [18], 0%. For the same compound, the “%Inh” value in test [19] was found to be 39%; in test [20] it was 21%.

On to `CCn1c(-c2cccnc2O)nc2cnccc21` [SB-736715], for which the “%Inh” value in test [1], in [2], in test [3], in [4], in test [5] and in [6] was 0% each time. Also, the “%Inh” value is reported as 0% in test [7]; 0% in test [8]; 0% in test [9]; 0% in [10]; 23% in test [11]; 0% in test [12]. For the same compound, the “%Inh” value amounted to 0% in [13]; 0% in test [14]; 0% in test [15]; 8% in [16]; 0% in test [17]; 0% in [18]. For the same compound, the “%Inh” value in test [19] was 21%; in [20], 19%.

Regarding `Nc1ncnc2[nH]c(-c3ccccc3)nc12` [AH5015], the “%Inh” value was 8% in test [1]; 0% in test [2]; 8% in [3]; 2% in [4]; 0% in test [5]; 25% in test [6]. For the same compound, the “%Inh” value in test [7] came to 2%; in test [8], 31%; in test [9], 2%; in test [10] it was 0%; in [11], 0%; in test [12] it was 0%. Besides, the “%Inh” value in test [13] turned out to be 13%; in test [14], 39%; in test [15] it was 44%; in test [16], 27%; in [17], 0%; in test [18], 0%. In addition, the “%Inh” value is 49% in test [19] and 0% in test [20].

Take `Cc1ccc(-c2cc(-c3c[nH]nc3-c3ccccn3)ccn2)cc1` [GW684088]: the “%Inh” value in [1] amounted to 0%; in test [2], 13%; in [3], 21%; in test [4], 0%; in [5], 0%; in test [6], 30%. Besides, the “%Inh” value in test [7] came to 9%; in test [8], 22%; in test [9], 5%; in [10], 22%; in test [11], 0%; in [12], 0%. Also, the “%Inh” value in test [13] is 4%; in test [14] it was 0%; in test [15] it was 80%; in test [16], 0%; in [17], 8%; in [18], 0%. Moreover, the “%Inh” value in test [19] is recorded as 74%; in test [20], 0%.

Regarding `C[C@@H]1CCCCN1c1cc(-c2ccc3c(N)n[nH]c3c2)nc(N)n1` [GSK2258759], the “%Inh” value amounted to 0% in [1]; 0% in test [2]; 0% in test [3]; 0% in [4]; 0% in test [5]; 7% in [6]. In addition, the “%Inh” value in test [7] is on record as 3%; in test [8], 17%; in test [9] it was 14%; in test [10] it was 0%; in test [11] it was 0%; in [12], 0%. Further, the “%Inh” value in test [13] is given as 5%; in test [14] it was 19%; in test [15], 14%; in test [16], 0%; in [17], 0%; in test [18], 0%. Besides, the “%Inh” value in test [19] and in test [20] was 0% throughout.

With `Cc1cc(-c2ccc3c(c2)CC[C@@H](N[C@@H](C)c2ccccc2)C3)cnc1N.Cl` [GW412617], the “%Inh” value was determined as 0% in test [1]; 27% in test [2]; 0% in test [3]; 9% in test [4]; 16% in [5]; 56% in [6]. For the same compound, the “%Inh” value in test [7] was determined as 19%; in test [8] it was 26%; in test [9], 34%; in test [10] it was 8%; in [11], 27%; in test [12], 22%. Besides, the “%Inh” value in test [13] came to 19%; in [14] it was 27%; in [15] it was 33%; in test [16], 26%; in [17] it was 0%; in [18], 0%. In addition, the entries for the “%Inh” value in test [19] and in test [20] were 17% and 0%, respectively.

Take `Cc1ccc(NC(=O)Nc2cc(C(C)(C)C)nn2-c2ccccc2)cc1` [GSK1014915]: the “%Inh” value in test [1] amounted to 0%; in test [2], 20%; in [3], 0%; in test [4], 6%; in [5], 25%; in test [6], 16%. The “%Inh” value in test [7] was found to be 15%; in test [8] it was 18%; in [9], 33%; in test [10], 38%; in test [11], 98.6%; in test [12], 15%. Besides, the “%Inh” value in test [13] came out at 22%; in test [14] it was 4%; in test [15], 11%; in test [16] it was 9%; in [17], 9%; in test [18], 0%. In addition, the figures for the “%Inh” value in test [19] and in test [20] were 92.4% and 7%, respectively.

As to `O=C(Nc1n[nH]c2nc(-c3nccs3)c(Br)cc12)C1CCCC1` [SB-742609], the “%Inh” value in test [1], in [2], in test [3], in [4], in test [5] and in [6] was 0% throughout. For the same compound, the “%Inh” value in test [7] amounted to 12%; in test [8] it was 20%; in [9], 29%; in [10], 10%; in test [11], 44%; in test [12], 19%. Also, the “%Inh” value is given as 24% in [13]; 23% in test [14]; 2% in [15]; 5% in [16]; 0% in test [17]; 0% in test [18]. In addition, the figures for the “%Inh” value in test [19] and in [20] were 66% and 11%, respectively.

Regarding `COC(=O)c1c(-c2ccccc2)c2cc(C(=O)O)ccc2c(=O)n1Cc1ccccc1`, the “%Inh” value in test [1] came to 0%; in test [2], 0%; in [3], 0%; in test [4], 0%; in [5] it was 3%; in test [6], 0%. For the same compound, the “%Inh” value is 0% in test [7]; 0% in test [8]; 7% in test [9]; 3% in test [10]; 0% in test [11]; 0% in [12]. The “%Inh” value was 48% in test [13]; 0% in test [14]; 0% in test [15]; 10% in test [16]; 0% in [17]; 0% in [18]. Moreover, the entries for the “%Inh” value in [19] and in [20] were 3% and 23%, respectively.

Turning to `Fc1cccc(COc2nnc(-c3ccc4c(c3)CCO4)o2)c1`, the “%Inh” value in test [1] came out at 0%; in [2], 0%; in [3] it was 14%; in test [4], 5%; in test [5] it was 0%; in test [6], 0%. Further, the “%Inh” value is on record as 0% in test [7]; 19% in test [8]; 0% in test [9]; 3% in test [10]; 4% in test [11]; 0% in test [12]. For the same compound, the “%Inh” value in test [13] was 0%; in test [14], 0%; in test [15], 2%; in test [16], 5%; in test [17] it was 0%; in [18] it was 0%. Moreover, the “%Inh” value in test [19] stood at 23%; in test [20], 0%.

On to `Cl.Oc1ccc(-c2nc(-c3ccccc3)[nH]c2-c2ccncc2)cc1` [SB-428218], for which the “%Inh” value in test [1] was found to be 0%; in [2] it was 0%; in [3], 17%; in test [4], 0%; in test [5], 4%; in [6] it was 0%. Moreover, the “%Inh” value in test [7] is on record as 9%; in test [8] it was 62%; in [9], 0%; in test [10], 0%; in test [11] it was 0%; in test [12] it was 0%. Moreover, the “%Inh” value was 37% in [13]; 23% in test [14]; 36% in [15]; 8% in [16]; 57% in test [17]; 0% in test [18]. The figures for the “%Inh” value in [19] and in test [20] were 75% and 0%, respectively.

Turning to `CCn1c(-c2ccccn2)nc2cnccc21` [SB-736398], the “%Inh” value in test [1] came out at 0%; in [2], 2%; in test [3], 30%; in [4], 1%; in test [5], 48%; in [6], 77%. Besides, the “%Inh” value in test [7] was 1%; in test [8] it was 41%; in [9] it was 21%; in test [10], 0%; in [11] it was 2%; in test [12], 0%. For the same compound, the “%Inh” value was 17% in test [13]; 0% in test [14]; 9% in test [15]; 10% in test [16]; 1% in test [17]; 5% in test [18]. For the same compound, the figures for the “%Inh” value in test [19] and in test [20] were 78% and 1%, respectively.

Source of the values: PMC5540273 (PLoS ONE, 2017).
